Data from PubChem BioAssay (NCI).
Where “and” joins values, the source holds several entries; their conditions need not be identical. Equal entries are not always repeated. Compounds without any hit were thinned out: in the full panel of roughly 79,000, 15% have a hit. A number with no mark means an inactive call. Calls of active or inactive are those of the source. No stated cut-off is given here; in the data, active means growth inhibition above about 70%; inactive means the rest.

How the values were obtained:
[1] = NCI Yeast Anticancer Drug Screen. Data for the rad50 strain (AID 155);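 further: 0% = growth of vehicle-only cultures of the same strain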; conditions: S. cerevisiae rad50 strain growth inhibition; at 50.0 µM; hits give high values
Summary of the method: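 Cells are treated with compound, grown, and their growth is then scored against vehicle-only cultures of the same repair-deficient yeast strain.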

[2] = NCI Yeast Anticancer Drug Screen. Data for the mec2-1 strain (AID 157); conditions: S. cerevisiae mec2-1 strain, at 50.0 µM, hits give high values
Summary of the method: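 Readout is yeast growth inhibition, normalised to vehicle-treated controls, in the mec2-1 strain exposed to compound.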

[3] = NCI Yeast Anticancer Drug Screen. Data for the sgs1 mgt1 strain (AID 161);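 further: 0% = growth of cultures given vehicle only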; conditions: S. cerevisiae sgs1 mgt1 strain, at 50.0 µM, hits give high values
Summary of the method: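 This yeast growth screen uses a strain with defined DNA-repair lesions; compound-treated growth is compared with vehicle-treated growth.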

[4] = NCI Yeast Anticancer Drug Screen. Data for the cln2 rad14 strain (AID 165);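 further: 0% = growth equal to vehicle treated cultures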; conditions: S. cerevisiae cln2 rad14 strain, at 50.0 µM, hits give high values
Summary of the method: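 Relative to vehicle controls, growth inhibition of compound-treated cln2 rad14 yeast was recorded.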

[5] = NCI Yeast Anticancer Drug Screen. Data for the bub3 strain (AID 167); conditions: S. cerevisiae bub3 mutant strain, at 50.0 µM, hits give high values
Summary of the method: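 Part of a panel of yeast mutants defective in DNA damage repair or cell cycle regulation. Each strain is grown with compound, and inhibition is calculated relative to solvent-treated cultures.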

[6] = NCI Yeast Anticancer Drug Screen. Data for the mlh1 rad18 strain (AID 175); conditions: S. cerevisiae mlh1 rad18 strain growth inhibition; at 50.0 µM; hits give high values
Summary of the method: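 Test agents were incubated with a yeast strain of defined genotype (DNA damage repair defect). Inhibition of growth was derived by comparison with vehicle-exposed cultures.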

Compound	growth inhibition [1]	growth inhibition [2]	growth inhibition [3]	growth inhibition [4]	growth inhibition [5]	growth inhibition [6]
COc1ccc(C(=O)C(CC2C(=O)NC(=O)NC2=O)c2ccc(OC)cc2)cc1 (stereo unspecified)	-7.65%	-8.65%	-22.9%	-17.1%	-19.1%	-19.1%
NNc1cccc2c1CCC(N)C2 (stereo unspecified)	-0.35%	21.7%	6.35%	-11.4%	5%	9.65%
CC(C)CCC[C@@H](C)[C@H]1CC[C@H]2[C@@H]3CC=C4C[C@@H](OC(=O)Cl)CC[C@]4(C)[C@H]3CC[C@]12C	-24.1%	-24.9%	-14.7%	1.7%	-2.7%	-13.4%
CCN(CC)CCc1ccccn1	-13.4%	-15.5%	-7%	-8.8%	-14.4%	5.5%
CCC1(CC)C(=O)N(C)P(=O)(Oc2ccccc2)N(C)C1=O	5.7%	15.4%	9.3%	1.6%	7.1%	4.6%
NCCN.NCCN.[Cl-].[O]=[Os+2]=[O]	0.8% and 3.45%	-22% and 1%	-6.15% and -20.8%	-20.3% and 23.3%	-40.6% and 0.3%	-6.3% and -13.2%
CCOP(=O)(CC)C(Cl)(Cl)Cl (stereo unspecified)	2.4%	-18.5%	-5.95%	-24.1%	6.05%	-2.2%
Cc1nn(C)pc1P(C)(=S)n1nc(N(C)C)np1 (stereo unspecified)	-2.65%	-19.1%	0.65%	0.2%	-7.55%	-7.75%
CCC[N+](CCC)(CCC)CCC.N#CC(C#N)=C([SH2+])[SH2+].N#CC(C#N)=C([SH2+])[SH2+].N#CC(C#N)=C([SH2+])[SH2+].[Cr+3]	-3.1%	10.2%	11.8%	-35%	9.1%	7.5%
CN(C)C(=O)C(Cl)Cl	-0.75%	7.3%	-4%	-7.25%	12.8%	2.25%
O=C1C(=O)c2ccccc2C(O)=C1CN(CCCl)CCCl	31.6%	17.9%	27.2%	-21.9%	30.8%	29.8%
C[n+]1cccc(C2CCC[N+]2(C)C)c1 (stereo unspecified)	4.4%	7.85%	8.15%	-10.9%	-9%	-4.6%
O=C1NC(=S)NC(=O)C1=CC1CC1	22.6%	13.8%	17.4%	19.6%	9.2%	29.6%
COC(=O)C(Cl)CCl (stereo unspecified)	2.45% and 39.4%	15.3% and 6.15%	-9.05% and 16%	-23.2% and -34.7%	-2.3% and 15.8%	-20.8% and 25.7%
O=C(O)CNC(=O)c1ccc([As](=O)(O)O)cc1	21.1%	19.1%	-26.4%	10.2%	22.1%	15.3%
COc1ccc(N=NC(=O)NC(CC(C)C)C(=O)NCC(=O)O)cc1 (stereo unspecified)	-0.8%	2.45%	10.4%	28.8%	5.35%	5.35%
COP(=O)(OC)/C(=C/c1c[nH]c2ccccc12)C(=O)O	-12.7%	-71.6%	-55.9%	-34.9%	-20.7%	-32.2%
CC(C)C(CC[C@@H](C)C1CC[C@@]2(C)C3=C(CC[C@]12C)[C@@]1(C)CC[C@H](O)C(C)(C)[C@@H]1CC3)S[As](C)C (stereo partly specified)	40.4%	-0.5%	26.7%	31.6%	-4.35%	32.8%
CC(C)(Cl)[N+](=O)[O-]	-3.35%	-13.3%	6.65%	-1.7%	-5.45%	16.6%
Cc1cc(Cl)ccc1N	32.4%	6.1%	0.65%	12.2%	24.4%	21.4%
C[CH2][Sn]1([CH2]C)[O]C(=O)[O][Sn]([CH2]C)([CH2]C)[O]1	-30.1%	0.95%	-30.2%	-5.05%	-6.05%	-53.3%
COc1cc(C(c2c(O)c3ccccc3oc2=O)c2c(O)c3ccccc3oc2=O)cc(OC)c1OC	-2.1%	-8.15%	-10.2%	0.9%	-11.7%	-2.85%
O=C([CH-]C(=O)C(F)(F)F)c1ccco1.O=C([CH-]C(=O)C(F)(F)F)c1ccco1.O=C([CH-]C(=O)C(F)(F)F)c1ccco1.[Ru+3]	8.2%	-11%	-19.6%	-11.6%	1.95%	11.7%

Compound	growth inhibition [1]	growth inhibition [2]	growth inhibition [3]	growth inhibition [4]	growth inhibition [5]	growth inhibition [6]
O=C(O)Cc1ccc([N+](=O)[O-])cc1[N+](=O)[O-]	3.55%	-13.6%	-7.25%	-27.2%	0.05%	-2.6%
CCOc1ccc(N)cc1	-4.65%	10.9%	-6.05%	5.85%	0.45%	8.65%
O=S(=O)(O)O.[Co+2].[NH-]CC[NH-].[NH-]CC[NH-].[NH-]CC[NH-]	11.1%	21.9%	9.75%	17.8%	3.2%	1%
N#CC1C(=O)c2ccccc2C1=O	-1.4%	4.15%	1.6%	-3.35%	12.8%	-1.85%
COc1ccc([N+](=O)[O-])cc1CNCCCl	-2.75%	24.6%	36.5%	-14.8%	20.1%	19.4%
N#CCCCBr	-2.7%	-15.8%	7.2%	-13.8%	-2%	11.8%
CCC1C2CC3C4N(C)c5ccccc5C45CC(C2C5O)N3C1O (stereo unspecified)	20.9% and -6.8% and -4.75%	-7.75% and 5.2% and -40.8%	-16.9% and 15.7% and -14.2%	-17.9% and -3.4% and -0.6%	13.6% and -10.1% and -32.2%	-11.4% and -41% and -23.6%
[Pt].c1ccc([PH+](CC[PH+](CC[PH+](c2ccccc2)c2ccccc2)c2ccccc2)CC[PH+](c2ccccc2)c2ccccc2)cc1 (stereo unspecified)	22.8%	14.3%	25.6%	8.6%	16.6%	8.75%
CC(=O)c1ccccc1O	10.8% and 2.05%	11.4% and -10.9%	-53.4% and -0.4%	-13.4% and 2.05%	-16.9% and 3.7%	-29.4% and -4.5%
CN1CC(C(=O)NO)C=C2c3cccc4[nH]cc(c34)CC21 (stereo unspecified)	8.8%	42.5%	23.5%	-3.7%	41.5%	14.4%
COc1cccc2c1C(=O)c1c(O)c3c(c(O)c1C2=O)CC(O)(C(=O)CO)CC3OC1CC(N2CCOCC2C#N)C(O)C(C)O1 (stereo unspecified)	86.7% (active)	90.2% (active)	88.9% (active)	86.5% (active)	88.2% (active)	89.8% (active)
O=S(=O)(Cl)OO/C=C\OOS(=O)(=O)Cl	18.2%	2.8%	12.7%	-19.2%	11%	-1.65%
CCCCCCCCCCCCCCC(O)C1CCC(C(O)CCC(O)CCCCCC(O)CC2=CC(C)OC2=O)O1 (stereo unspecified)	-37.2%	-33.1%	-17.6%	39.8%	-25.4%	2.7%
Cc1sc2cccc[n+]2c1C	5.85%	-12.9%	-8.95%	-8.95%	-3.4%	-14.4%
O=c1oc2cc(O)ccc2c(O)c1C(c1ccccn1)c1c(O)c2ccc(O)cc2oc1=O	12.6%	9.15%	-13.7%	-1.85%	-17.4%	-52%
CN(C)c1ccccc1CN1CCCN(Cc2ccccc2N(C)C)C1c1ccc(N(CCCl)CCCl)cc1	92.4% (active)	40.4%	93.5% (active)	57.4%	15.1%	90.8% (active)
O=C(/C=C/c1ccc([N+](=O)[O-])cc1Cl)Nc1cccc(S(=O)(=O)F)c1	6%	16.8%	-0.35%	18.2%	-6.3%	-8.2%
C/C1=N\NC(=O)c2ccccc2C(=O)N/N=C(\C)c2cccc1n2.O=[N+]([O-])[O-].[Zn+2]	-8.85%	-7.3%	-10.2%	5.8%	-38%	-5.05%
CC(C)CCC[C@@H](C)[C@H]1CC[C@H]2[C@@H]3CC[C@H]4C[C@H]5N[C@H]5C[C@]4(C)[C@H]3CC[C@]12C	10.6%	-21.8%	5.2%	-3.55%	-9.6%	0.1%
CCC1(c2ccccc2)C(=O)N(CCCl)C(=O)N(CCCl)C1=O	27.7%	15.8%	4.35%	-21.7%	12.2%	17.4%
CN(C)CCc1ccc(O)cc1	3.9% and -2.85%	4.2% and 2.8%	10.1% and -3.15%	5.55% and -16.4%	2.85% and -2.9%	-0.85% and 4.85%
O=C(Cl)C1CCC1	11%	-5.35%	10.1%	-4.65%	-7%	16.1%
O=c1cccc2n1CC1CNC[C@H]2C1	16.6%	9.5%	5.8%	7.75%	12.6%	-4.85%
